According to PubChem BioAssay:
The source made the active and inactive calls. Unless noted, how the calls were made is not given here.

Columns and labels:
[1] = anti-His antibody binders, primary screen, artefact control for SMM control protein annotation, biochemical, small-molecule microarray, 635 nm fluorescence (AID 1128); details: anti-His Alexa647 antibody binding, higher = more signal;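 further: score merges feature fluorescence with signal-to-noise for each printed compound spot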
[2] = system: Human papillomavirus type 1a E7 protein (residues 1-88); experiment: HPV1a E7 small-molecule binders, primary screen, biochemical, small-molecule microarray, residues 1-88, 635 nm (AID 1129); details: small-molecule microarray binding, fluorescence 635 nm; higher = more signal
[3] = biological target: Focal adhesion kinase 1 (Homo sapiens) (UniProt Q05397); experiment: small-molecule microarray binders of FAK, primary screen, biochemical, 635/667 nm fluorescence, BSA, DTT (AID 1130); details: PTK2 binding, 635 nm fluorescence, higher = more signal;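 further: composite of spot emission at 667 nm and signal to noise over triplicate slides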
[4] = system: Fibrinogen (Alexa647-labelled); experiment: fibrinogen binders on compound microarrays, profiling panel, artefact control for SMM control-protein annotation, biochemical, small-molecule microarray, 635/667 nm fluorescence (AID 1131); details: fibrinogen-A647 binding fluorescence, higher = more signal;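 further: z-score merges 667 nm fluorescence with per-spot signal-to-noise over triplicate slides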
[5] = biological target: Follistatin (Homo sapiens) (UniProt P19883); experiment: follistatin binders on small-molecule microarrays, primary screen, biochemical, small-molecule microarray, 635/667 nm fluorescence (AID 1132); details: FST binding, 635 nm fluorescence, higher = more signal
[6] = biological target: Fibroblast growth factor 2 (Homo sapiens) (UniProt P09038); experiment: FGF2 binders on small-molecule microarrays, primary screen, biochemical, small-molecule microarray, 635/667 nm fluorescence (AID 1133); details: small-molecule microarray binding, FGF2, fluorescence 635/667; higher = more signal
[7] = mitochondrial membrane potential change in A549 cells, profiling panel, cell-based, JC-1 fluorescence, basal, 24 h, 100 nL (AID 1138); details: higher = more signal;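 further: A549 lung adenocarcinoma cells under basal conditions with no added stimulus; test concentration not given here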
Lefty1 = Lefty1 binders on small-molecule microarrays, primary screen, biochemical, small-molecule microarray, 635/667 nm fluorescence (AID 1139); details: small-molecule microarray binding, fluorescence 635/667; higher = more signal
[8] = system: wheat germ agglutinin (Triticum aestivum), Alexa647-labelled; experiment: wheat germ agglutinin binders on compound microarrays, profiling panel, artefact control for SMM control-protein annotation, biochemical, small-molecule microarray, 635/667 nm fluorescence (AID 1140); details: WGA-A647 binding, 635 nm fluorescence, higher = more signal;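 further: score merges 667 nm feature emission with signal to noise over triplicate slides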
[9] = biological target: Luciferin 4-monooxygenase (Photinus pyralis) (UniProt P08659); experiment: firefly luciferase enzyme inhibitors, primary screen, biochemical, luminescence, purified enzyme, 2006 set (AID 1141); details: SteadyGlo luminescence, 30 min, higher = more signal, called active from +8 up or from −8 down;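 further: cell-free assay with purified firefly luciferase at 100 ng per well in PBS; test concentration not given here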
[10] = system: Wnt5a (protein binding on small-molecule microarray); experiment: Wnt5a binders on small-molecule microarray, primary screen, biophysical, 635/667 nm fluorescence (AID 1142); details: 635 nm fluorescence, higher = more signal;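 further: fluorescence read at 667 nm with signal to noise per printed feature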
[11] = cell viability in Huh7 cells, primary screen, cytotoxicity control for HCV replication inhibitor project, CellTiter-Glo luminescence, basal, 48 h (AID 1143); details: Huh7 HCV replicon, higher = more signal, called active from +8 up or from −8 down;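 further: Huh7 hepatoma cells carrying a hepatitis C replication reporter with no stimulus; test concentration not given here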
[12] = P. aeruginosa biofilm formation inhibitors, primary screen, PAO1 strain, BacTiter-Glo luminescence, LB-PBS (AID 1144); details: 12 h, higher = more signal
[13] = CREB reporter modulators without forskolin, primary screen, cell-based, PC12, CRE-LacZ reporter, unstimulated (AID 1145); details: no forskolin, luminescence, 4.5 h, higher = more signal, called active from +8 up or from −8 down
[14] = CREB reporter modulators under forskolin, primary screen, cell-based, PC12, CRE-LacZ reporter, forskolin-stimulated (AID 1146); details: luminescence, 4.5 h, higher = more signal, called active from +8 up or from −8 down;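 further: PC12 cells with 6xCRE LacZ reporter stimulated by forskolin 10 µM; beta-galactosidase reporter signal reflecting CREB driven transcription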
[15] = biological target: Streptavidin (Streptomyces avidinii) (UniProt P22629); experiment: streptavidin binders on small-molecule microarray, primary screen, artefact control for SMM compound annotation, biophysical, 635/667 nm fluorescence (AID 1147); details: streptavidin binding, higher = more signal;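 further: signal reflects streptavidin binding to arrayed compounds as a control protein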
[16] = small-molecule binders of probe aInhba, primary screen, biochemical, small-molecule microarray, 635/667 nm fluorescence (AID 1148); details: higher = more signal;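 further: score merges 667nm spot fluorescence with signal-to-noise for antibody binding to printed compounds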
Torsin-1A (Homo sapiens) [17] = biological target: Torsin-1A (Homo sapiens) (UniProt O14656); experiment: torsin A binders from cell lysate, primary screen, small-molecule microarray, wild-type, 635/667 nm (AID 1149); details: COS7 hTOR1A-WT lysate, 635 nm fluorescence, higher = more signal
Torsin-1A (Homo sapiens) [18] = biological target: Torsin-1A (Homo sapiens) (UniProt O14656); experiment: small-molecule binders of mutant TOR1A in lysate, primary screen, cell lysate, small-molecule microarray, COS7 lysate, 635/667 nm fluorescence (AID 1150); details: COS7 hTOR1A mutant lysate, 635 nm fluorescence, higher = more signal;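 further: score pools 667 nm emission and signal to noise measuring lysate protein binding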
[19] = system: Sonic hedgehog protein (Shh); experiment: small-molecule binders of Shh protein, primary screen, biochemical, small-molecule microarray, 635/667 nm fluorescence (AID 1151); details: small-molecule microarray binding, 635 nm fluorescence; higher = more signal;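 further: Shh protein binding to compounds spotted on small-molecule microarray slides; score combines spot fluorescence intensity with signal-to-noise across triplicate slides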

Sequence of Follistatin (Homo sapiens) (P19883 whole entry, looked up): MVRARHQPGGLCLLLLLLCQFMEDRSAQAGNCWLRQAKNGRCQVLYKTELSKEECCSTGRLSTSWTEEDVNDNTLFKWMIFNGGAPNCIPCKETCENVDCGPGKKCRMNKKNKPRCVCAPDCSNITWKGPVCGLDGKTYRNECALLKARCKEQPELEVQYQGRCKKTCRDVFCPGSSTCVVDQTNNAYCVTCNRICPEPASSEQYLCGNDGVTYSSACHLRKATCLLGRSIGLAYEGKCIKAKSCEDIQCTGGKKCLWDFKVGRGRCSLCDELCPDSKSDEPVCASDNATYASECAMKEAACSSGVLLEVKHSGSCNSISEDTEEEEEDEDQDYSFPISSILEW
Sequence of Focal adhesion kinase 1 (Homo sapiens) (Q05397 whole entry, looked up): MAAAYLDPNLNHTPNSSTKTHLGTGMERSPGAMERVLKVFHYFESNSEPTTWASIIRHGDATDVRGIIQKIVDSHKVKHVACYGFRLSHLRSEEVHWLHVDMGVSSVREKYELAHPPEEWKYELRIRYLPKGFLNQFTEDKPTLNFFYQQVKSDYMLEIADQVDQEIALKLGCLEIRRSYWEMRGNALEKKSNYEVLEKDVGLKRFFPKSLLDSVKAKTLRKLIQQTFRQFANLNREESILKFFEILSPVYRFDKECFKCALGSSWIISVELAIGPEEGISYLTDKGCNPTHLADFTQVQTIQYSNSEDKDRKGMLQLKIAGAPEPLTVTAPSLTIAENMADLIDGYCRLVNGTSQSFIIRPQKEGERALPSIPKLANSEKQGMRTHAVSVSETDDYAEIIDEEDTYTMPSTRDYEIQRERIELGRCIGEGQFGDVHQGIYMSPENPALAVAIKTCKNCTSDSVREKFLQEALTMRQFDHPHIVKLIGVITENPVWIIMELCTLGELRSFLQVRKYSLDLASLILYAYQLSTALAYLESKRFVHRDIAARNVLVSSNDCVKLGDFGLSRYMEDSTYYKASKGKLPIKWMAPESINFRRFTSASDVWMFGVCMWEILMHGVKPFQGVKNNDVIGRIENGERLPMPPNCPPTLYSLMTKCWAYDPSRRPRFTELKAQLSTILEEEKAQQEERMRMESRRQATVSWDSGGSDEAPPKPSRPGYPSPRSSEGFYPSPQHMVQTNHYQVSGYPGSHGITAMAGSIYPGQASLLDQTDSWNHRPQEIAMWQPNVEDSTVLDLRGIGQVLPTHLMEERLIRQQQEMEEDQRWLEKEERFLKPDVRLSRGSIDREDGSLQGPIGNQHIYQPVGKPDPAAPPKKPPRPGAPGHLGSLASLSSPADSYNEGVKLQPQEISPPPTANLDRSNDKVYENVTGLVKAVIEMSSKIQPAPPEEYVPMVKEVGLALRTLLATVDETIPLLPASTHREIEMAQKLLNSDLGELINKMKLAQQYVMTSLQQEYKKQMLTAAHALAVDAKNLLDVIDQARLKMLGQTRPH
Sequence of Torsin-1A (Homo sapiens) (O14656 whole entry, looked up): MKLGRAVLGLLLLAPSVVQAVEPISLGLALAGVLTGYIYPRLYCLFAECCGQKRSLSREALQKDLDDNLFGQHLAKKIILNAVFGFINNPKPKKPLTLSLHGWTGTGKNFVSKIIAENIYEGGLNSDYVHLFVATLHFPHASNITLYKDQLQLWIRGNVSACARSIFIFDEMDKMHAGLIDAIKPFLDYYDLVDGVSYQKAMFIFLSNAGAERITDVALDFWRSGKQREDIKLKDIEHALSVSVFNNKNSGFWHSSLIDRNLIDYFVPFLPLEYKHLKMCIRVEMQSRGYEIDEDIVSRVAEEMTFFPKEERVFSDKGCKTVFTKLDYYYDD
Sequence of Fibroblast growth factor 2 (Homo sapiens) (P09038 whole entry, looked up): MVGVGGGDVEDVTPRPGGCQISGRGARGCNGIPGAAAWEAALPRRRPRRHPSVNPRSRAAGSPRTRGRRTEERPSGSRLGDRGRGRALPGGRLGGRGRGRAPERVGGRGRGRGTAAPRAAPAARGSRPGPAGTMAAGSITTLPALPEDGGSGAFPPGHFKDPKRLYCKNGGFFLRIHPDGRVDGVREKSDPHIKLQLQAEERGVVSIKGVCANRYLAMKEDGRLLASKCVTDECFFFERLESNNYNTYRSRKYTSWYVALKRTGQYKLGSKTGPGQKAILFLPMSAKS
Sequence of Luciferin 4-monooxygenase (Photinus pyralis) (P08659 whole entry, looked up): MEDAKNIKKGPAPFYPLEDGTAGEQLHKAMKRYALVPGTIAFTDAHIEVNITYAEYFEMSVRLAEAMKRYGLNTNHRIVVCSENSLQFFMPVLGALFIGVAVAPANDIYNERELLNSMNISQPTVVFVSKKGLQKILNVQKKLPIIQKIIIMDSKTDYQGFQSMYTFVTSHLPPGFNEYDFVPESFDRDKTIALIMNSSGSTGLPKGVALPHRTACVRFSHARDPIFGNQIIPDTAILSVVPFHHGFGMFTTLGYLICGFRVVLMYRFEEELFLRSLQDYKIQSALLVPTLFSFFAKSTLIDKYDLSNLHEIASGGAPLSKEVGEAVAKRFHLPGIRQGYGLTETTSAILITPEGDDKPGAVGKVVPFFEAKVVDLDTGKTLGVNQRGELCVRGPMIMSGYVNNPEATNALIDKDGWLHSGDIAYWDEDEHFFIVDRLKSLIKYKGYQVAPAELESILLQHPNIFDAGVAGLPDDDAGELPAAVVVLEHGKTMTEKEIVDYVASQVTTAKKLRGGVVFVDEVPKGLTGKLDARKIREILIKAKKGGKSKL
Sequence of Streptavidin (Streptomyces avidinii) (P22629 whole entry, looked up): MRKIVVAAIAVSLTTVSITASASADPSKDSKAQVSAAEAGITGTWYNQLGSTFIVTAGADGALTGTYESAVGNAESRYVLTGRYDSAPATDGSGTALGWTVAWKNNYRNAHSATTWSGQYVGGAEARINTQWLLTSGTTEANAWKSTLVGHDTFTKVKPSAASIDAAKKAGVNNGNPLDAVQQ

| SMILES | composite z-score [1] | composite z-score [2] | composite z-score [3] | composite z-score [4] | composite z-score [5] | composite z-score [6] | z-score [7] | composite z-score (Lefty1) | composite z-score [8] | z-score [9] | composite z-score [10] | z-score [11] | z-score [12] | z-score [13] | z-score [14] | composite z-score [15] | composite z-score [16] | composite z-score (Torsin-1A (Homo sapiens) [17]) | composite z-score (Torsin-1A (Homo sapiens) [18]) | composite z-score [19] |
| --- | --- | --- | --- | --- | --- | --- | --- | --- | --- | --- | --- | --- | --- | --- | --- | --- | --- | --- | --- | --- |
| COC(=O)[C@@]1(Cc2ccc(F)cc2)[C@H]2c3cc(C(=O)N4CCCC4)n(CCO)c3C[C@H]2CN1C(=O)c1ccccc1 | 0.896 | 1.05 | 1.51 | -2.15 | -0.212 | -0.862 | 1.44 | -0.0322 | 0.0962 | 1.74 (inactive) | 0.181 | -0.225 (inactive) | 0.452 (inactive) | 0.201 (inactive) | -0.773 (inactive) | 0.0865 | -0.0719 | -0.113 | 0.0413 | -1.69 |
| C=CC[C@]1(C(=O)NCc2ccccc2)COC(c2ccc(OCCCO)cc2)=N1 | 0.16 | -0.0156 | -0.19 | 0.295 | -0.431 | -0.87 | 1.03 | -0.95 | 1.02 | -0.218 (inactive) | 0.602 | -3.63 (inactive) | 0.271 (inactive) | 1.38 (inactive) | -0.505 (inactive) | -0.479 | 0.0503 | 0.29 | 1.52 | -0.88 |
| COc1ccc([Si](C)(C)[C@H]2[C@H](CCO)O[C@@]3(C(=O)N(Cc4ccccc4)c4ccc(N(C=O)c5ccccc5)cc43)[C@@H]2C)cc1 | 0.359 | 0.644 | 0.274 | 0.605 | 0.919 | 0.25 | 0.821 | 1.01 | 0.153 | 0.457 (inactive) | 0.078 | -6.74 (inactive) | -0.862 (inactive) | 2.08 (inactive) | -0.993 (inactive) | 0.593 | 0.122 | -0.0549 | 0.865 | 1.52 |
| C=CCN1C(=O)[C@]2(O[C@H](CCn3cc([C@H](O)c4ccccc4)nn3)[C@@H]([Si](C)(C)c3ccc(OC)cc3)[C@@H]2C)c2cc(N3C(=O)c4cccc5cccc3c45)ccc21 | 0.72 | 0.268 | 0.33 | 0.182 | -0.167 | 0.102 | 1.01 | 0.102 | 0.453 | -0.719 (inactive) | 0.0898 | -6.26 (inactive) | -0.774 (inactive) | 9.81 (active) | -0.745 (inactive) | 0.633 | -0.255 | -0.439 | 1.18 | 0.204 |
| CCC(CC)C(O)C1C=CC2C(=O)N(C)C(=O)C2N1N1CCCCC1 (stereo not given) | 2.05 | 1.23 | -0.0333 | 0.967 | 1.33 | 0.406 | 0.309 | 0.831 | 1.12 | -0.203 (inactive) | 0.323 | 0.374 (inactive) | -0.328 (inactive) | 0.0501 (inactive) | 1.06 (inactive) | 1.51 | 0.3 | 0.504 | 0.844 | 0.959 |
| CN(C)C(=O)[C@]1(Cc2ccccc2)N=C(c2ccc(OCCCO)cc2)O[C@@H]1c1ccccc1 | 2.94 | 1.25 | 0.593 | 1 | 0.973 | -0.263 | 0.473 | -0.222 | 1.2 | -0.701 (inactive) | 0.0831 | -3.35 (inactive) | 0.18 (inactive) | 1.24 (inactive) | 0.14 (inactive) | 0.589 | 0.0184 | 0.193 | 0.71 | -0.46 |
| COCCCNC(=O)[C@@H]1c2ccccc2C(=O)N(Cc2cc(C(F)(F)F)cc(C(F)(F)F)c2)[C@H]1c1ccc(CO)cc1 | 0.358 | 0.6 | 0.358 | -0.788 | 0.144 | 0.188 | 0.983 | 0.174 | -0.672 | 0.0036 (inactive) | 0.128 | -0.334 (inactive) | 0.608 (inactive) | 0.288 (inactive) | -0.613 (inactive) | -0.587 | 0.502 | 0.47 | 0.7 | 0.395 |
| C=C(COC)C(=O)CC[C@@H](OC(=O)c1cccnc1)c1cccc(OCCO)c1 | -0.007 | 0.23 | -0.437 | -1.48 | 1.29 | 0.773 | 0.525 | 1.19 | 0.981 | -2.86 (inactive) | 0.0666 | -0.864 (inactive) | -0.652 (inactive) | 8.15 (active) | 5.43 (inactive) | -0.296 | -0.127 | 0.653 | 0.778 | 1.37 |
| Cc1ccc(F)cc1S(=O)(=O)N[C@@H]1CCN(Cc2ccc3[nH]ccc3c2)C1 | 0.426 | 0.479 | -0.105 | -0.0254 | 1.06 | 0.561 | 0.316 | 0.543 | 0.0689 | 0.175 (inactive) | -0.159 | -2.99 (inactive) | 1.17 (inactive) | -0.147 (inactive) | 0.49 (inactive) | 0.874 | -0.0403 | 0.247 | 0.608 | 0.711 |
| Cc1ccc(S[C@]2(C(=O)NCCCN(C)C)CC(=O)N(Cc3ccccc3Cl)[C@@H]2c2ccc(CO)cc2I)cc1 | -0.704 | -0.522 | 0.404 | -1.05 | -0.667 | -1.09 | 0.935 | -0.767 | 1.17 | -0.543 (inactive) | -0.256 | -0.826 (inactive) | 0.601 (inactive) | 0.0924 (inactive) | 0.752 (inactive) | -0.245 | -0.157 | -0.601 | -0.679 | -0.995 |
